From the antibiotic and cytotoxicity screens of Wong et al. (2023)
Screen size: about 39,000 compounds; about 3,300 (8.5%) were called active. This is one part of a sample in which actives are shown more often than they occur.

What follows are compounds tested on HepG2 (assay: cytotoxicity call (relative viability < 0.9)). Conditions: 10 µM.

| SMILES | cytotoxicity call |
| --- | --- |
| Cc1noc(C)c1S(=O)(=O)Nc1ccc2c(c1)CC(=O)N([C@@H](C)CO)C[C@H](C)[C@H](CN(C)S(=O)(=O)c1ccc(Cl)cc1)O2 | inactive |
| C[C@@H]1CN([C@H](C)CO)C(=O)c2cccc(NC(=O)c3ccncc3)c2O[C@H]1CN(C)S(=O)(=O)c1cccs1 | inactive |
| COc1ccc(NC(=O)Nc2ccc3c(c2)C(=O)N([C@@H](C)CO)C[C@H](C)[C@H](CN(C)C(=O)C2CCCCC2)OCCCC[C@@H](C)O3)cc1 | inactive |
| C[C@H](CO)N1C[C@H](C)[C@@H](CN(C)C(=O)Cc2ccccc2)OCCCC[C@H](C)Oc2ccc(NC(=O)Nc3ccc(F)cc3)cc2C1=O | inactive |
| C[C@H](CO)N1C[C@H](C)[C@@H](CN(C)C(=O)Nc2ccc(C(F)(F)F)cc2)OCCCC[C@H](C)Oc2ccc(NC(=O)Nc3ccc(F)cc3)cc2C1=O | inactive |
| Cc1noc(C)c1NC(=O)N(C)C[C@@H]1OCCCC[C@@H](C)Oc2ccc(NS(=O)(=O)c3ccc(F)cc3)cc2C(=O)N([C@H](C)CO)C[C@@H]1C | inactive |
| C[C@@H]1CN([C@@H](C)CO)C(=O)c2cc(NS(=O)(=O)c3ccc(Cl)cc3)ccc2O[C@@H]1CN(C)Cc1ccc(Oc2ccccc2)cc1 | active |
| C[C@H]1CCCCO[C@@H](CN(C)C(=O)NC2CCCCC2)[C@@H](C)CN([C@@H](C)CO)C(=O)c2cc(NC(=O)Nc3ccc(F)cc3)ccc2O1 | active |
| C[C@@H]1CN([C@@H](C)CO)C(=O)c2cccc(NC(=O)c3ccncc3)c2O[C@@H]1CN(C)S(=O)(=O)c1ccccc1 | active |
| CC(C)NC(=O)Nc1ccc2c(c1)C(=O)N([C@H](C)CO)C[C@@H](C)[C@H](CN(C)C(=O)Nc1ccc(C(F)(F)F)cc1)OCCCC[C@@H](C)O2 | inactive |
| Cc1ccc(S(=O)(=O)Nc2ccc3c(c2)C(=O)N([C@@H](C)CO)C[C@H](C)[C@@H](CN(C)C(=O)Nc2ccc(C(F)(F)F)cc2)OCCCC[C@@H](C)O3)cc1 | active |
| C[C@@H]1CN([C@H](C)CO)S(=O)(=O)c2ccc(C#Cc3ccncc3)cc2O[C@H]1CN(C)C(=O)C1CCC1 | active |
| C[C@H]1CN([C@@H](C)CO)C(=O)c2cc(NC(=O)CCN3CCOCC3)ccc2O[C@H]1CN(C)Cc1ccccc1 | inactive |
| NC(=O)CSc1nc(N)cc(N)n1 | inactive |
| C[C@H]1CN([C@@H](C)CO)C(=O)Cc2cc(NC(=O)NC3CCCCC3)ccc2O[C@H]1CN(C)C(=O)Nc1cccc2ccccc12 | active |
| C[C@@H]1CCCCO[C@H](CN(C)C(=O)Nc2ccccc2)[C@@H](C)CN([C@H](C)CO)C(=O)c2cc(NS(=O)(=O)c3ccc(Cl)cc3)ccc2O1 | inactive |
| C[C@H](CO)N1C[C@H](C)[C@H](CN(C)C(=O)Nc2ccc(F)cc2)OCCCC[C@H](C)Oc2ccc(NC(=O)c3ccccc3)cc2C1=O | inactive |
| O=C(C[C@H]1CC[C@H]2[C@@H](COC[C@H](O)CN2Cc2cc(F)ccc2F)O1)N[C@@H]1CCN(Cc2ccccc2)C1 | inactive |
| CCCCCc1ccccn1 | inactive |
| C[C@H](CO)N1C[C@H](C)[C@H](CN(C)C(=O)C2CCCCC2)OCCCC[C@H](C)Oc2ccc(NC(=O)c3ccccc3)cc2C1=O | inactive |
| Cc1ccc(S(=O)(=O)N(C)C[C@@H]2Oc3ccc(NC(=O)Nc4ccc(C(F)(F)F)cc4)cc3CC(=O)N([C@@H](C)CO)C[C@@H]2C)cc1 | active |
| CCCCOC(=O)c1ccc(O)cc1 | inactive |

| SMILES | cytotoxicity call |
| --- | --- |
| OC[C@@H]1CC[C@@H]2O[C@H](CCc3ccc(C#Cc4ccccc4)cc3)[C@@H](n3cc(-c4ccccc4)nn3)C[C@@H]2O1 | active |
| Cc1cnc(CNC(=O)[C@H]2C[C@H]3[C@@H](CCN3S(C)(=O)=O)O2)cn1 | inactive |
| C[C@H](CO)N1C[C@H](C)[C@@H](CN(C)Cc2ccc(Oc3ccccc3)cc2)Oc2ccc(NS(=O)(=O)c3ccc(Cl)cc3)cc2C1=O | inactive |
| COc1ccc([C@H]([C@H](Cc2ccccc2)OC(C)=O)N(C/C=C\[C@@H](O)c2ccccc2)[C@@H](Cc2ccccc2)C(OC)OC)cc1 | inactive |
| C[C@@H]1CCCCO[C@H](CN(C)S(=O)(=O)c2ccccc2)[C@H](C)CN([C@H](C)CO)C(=O)c2cc(NS(=O)(=O)c3ccc(Cl)cc3)ccc2O1 | inactive |
| C[C@H](CO)N1C[C@H](C)[C@H](CN(C)C(=O)c2ccc3c(c2)OCO3)Oc2ncc(C3=CCCC3)cc2C1=O | inactive |
| Nc1nc(N)c2c(n1)CCCC2 | inactive |
| C[C@H]1CCCCO[C@H](CN(C)C(=O)Nc2ccccc2)[C@@H](C)CN([C@@H](C)CO)C(=O)c2cc(NS(=O)(=O)c3ccc(Cl)cc3)ccc2O1 | inactive |
| NCc1ccno1 | inactive |
| COc1ccccc1CNC(=O)C[C@H]1C[C@@H]2c3cc(NS(=O)(=O)c4ccc(F)cc4)ccc3O[C@@H]2[C@@H](CO)O1 | inactive |
| C[C@H]1CN([C@@H](C)CO)C(=O)Cc2cc(NC(=O)C3CC3)ccc2O[C@@H]1CN(C)Cc1ccc(Oc2ccccc2)cc1 | inactive |
| C[C@H](CO)N1C[C@H](C)[C@@H](CN(C)S(=O)(=O)c2cn(C)cn2)Oc2ncc(C#CCN(C)C)cc2C1=O | inactive |
| CC(C)C(O)=C1C(=O)OC(c2ccoc2)C2(C)C(O)C(O)C34OC5(C)OC3(C12)C(O)C1(O)C(O)C2(C)CC1(O5)C4(C)C2CC(=O)O (centres undefined) | inactive |
| C[C@H]1CN([C@@H](C)CO)C(=O)c2cc(C3=CCCC3)cnc2O[C@@H]1CN(C)C(=O)Nc1ccc(C(F)(F)F)cc1 | inactive |
| CN(C)CCCNC(=O)C[C@H]1C=C[C@H](NS(=O)(=O)c2ccccc2)[C@H](CO)O1 | inactive |
| C[C@H](CO)N1C[C@H](C)[C@@H](CN(C)C(=O)C2CCC2)Oc2cc(C#Cc3ccncc3)ccc2S1(=O)=O | active |
| C=C(/C=C\CNS(=O)(=O)c1ccc(C)cc1)[C@H](O)[C@H]1CCCN1S(=O)(=O)c1ccccc1[N+](=O)[O-] | inactive |
| CNc1cc(=O)n(C)c(=O)n1C | inactive |
| C[C@@H]1CN([C@@H](C)CO)C(=O)Cc2cc(NC(=O)Nc3ccc(C(F)(F)F)cc3)ccc2O[C@@H]1CN(C)Cc1ccc2c(c1)OCO2 | active |
| C[C@H]1CN([C@@H](C)CO)C(=O)c2cc(NC(=O)Cn3cnnn3)ccc2O[C@@H]1CN(C)S(=O)(=O)c1ccc(Cl)cc1 | inactive |
| CC(=O)N(C)C[C@@H]1Oc2cc(C#CCN(C)C)ccc2S(=O)(=O)N([C@@H](C)CO)C[C@H]1C | inactive |
| C[C@H](CO)N1C[C@H](C)[C@@H](CN(C)S(=O)(=O)c2ccc(Cl)cc2)Oc2ccc(NS(C)(=O)=O)cc2CC1=O | inactive |

| SMILES | cytotoxicity call |
| --- | --- |
| C=CC(=O)Nc1cccc(C)c1Nc1ncc2cc(-c3c(Cl)c(OC)cc(OC)c3Cl)ccc2n1 | active |
| C[C@@H]1CN([C@H](C)CO)C(=O)c2cc(NC(=O)Nc3ccc(C(F)(F)F)cc3)ccc2O[C@@H](C)CCCCO[C@@H]1CN(C)S(=O)(=O)c1ccc(F)cc1 | inactive |
| Cc1nsc(-c2ccccc2)n1 | inactive |
| CN(C)CC(=O)Nc1ccc2c(c1)C(=O)N(C)[C@H]1CC[C@H](CC(=O)Nc3cccc(Cl)c3)O[C@@H]1CO2 | inactive |
| C[C@@H]1CCCCO[C@H](CN(C)Cc2ccc(C(=O)O)cc2)[C@H](C)CN([C@@H](C)CO)C(=O)c2cc(NC(=O)Nc3ccc(F)cc3)ccc2O1 | inactive |
| COc1ccc(S(=O)(=O)Nc2ccc3c(c2)C(=O)N([C@@H](C)CO)C[C@H](C)[C@@H](CN(C)Cc2ccc(C(F)(F)F)cc2)OCCCC[C@@H](C)O3)cc1 | active |
| COc1ccc(NC(=O)Nc2cccc3c2O[C@@H](CN(C)Cc2ccc(-c4ccccc4)cc2)[C@H](C)CN([C@H](C)CO)C3=O)cc1 | active |
| C[C@H](CO)N1C[C@H](C)[C@H](CN(C)C(=O)Nc2cccc(C(F)(F)F)c2)OCc2ccccc2-c2c(n(C)c3ccccc23)C1=O | inactive |
| C[C@@H]1CN([C@@H](C)CO)C(=O)c2cc(C#CCc3ccccc3)cnc2O[C@@H]1CN(C)C(=O)C1CCOCC1 | inactive |
| C[C@H]1CCCCO[C@H](CN(C)C(=O)Nc2ccc(C(F)(F)F)cc2)[C@@H](C)CN([C@@H](C)CO)C(=O)c2cc(NC(=O)Nc3ccc(F)cc3)ccc2O1 | inactive |
| COc1ccc2c3c(n(c2c1)C)[C@H](CO)N(C[C@]13CN(CC2CCOCC2)C1)C(=O)c1ccc(cc1)F | inactive |
| C[C@H](CO)N1C[C@H](C)[C@H](CN(C)Cc2ccc(C(F)(F)F)cc2)Oc2ccc(NC(=O)Nc3ccc(C(F)(F)F)cc3)cc2CC1=O | active |
| C[C@@H]1CCCCO[C@H](CN(C)C(=O)Cc2ccccc2)[C@H](C)CN([C@H](C)CO)C(=O)c2cc(NS(=O)(=O)c3ccc(F)cc3)ccc2O1 | inactive |
| C[C@@H]1CCCCO[C@@H](CN(C)S(=O)(=O)c2ccc(F)cc2)[C@@H](C)CN([C@H](C)CO)C(=O)c2cc(NC(=O)NC3CCCCC3)ccc2O1 | inactive |
| C[C@H](CO)N1C[C@H](C)[C@@H](CN(C)S(=O)(=O)c2ccc(Cl)cc2)Oc2ccc(NC(=O)C3CC3)cc2C1=O | inactive |
| CCCc1cc(=O)nc(SCC(N)=O)[nH]1 | inactive |
| COc1ccc(NC(=O)N(C)C[C@H]2Oc3ccc(NS(=O)(=O)c4cn(C)cn4)cc3CC(=O)N([C@@H](C)CO)C[C@@H]2C)cc1 | inactive |
| CNC(=N)NCCC[C@@H](N)C(=O)O | inactive |
| C[C@@H]1CN([C@@H](C)CO)C(=O)c2cc(NS(=O)(=O)c3cn(C)cn3)ccc2O[C@@H](C)CCCCO[C@@H]1CN(C)C(=O)CCCN(C)C | inactive |
| COCC(=O)Nc1ccc2c(c1)C(=O)N(C)[C@H]1CC[C@@H](CC(=O)N3CCc4ccccc4C3)O[C@H]1CO2 | inactive |
